Compounds with a hit are over-represented: about 2.1% of the library has one in this group of screens.
NSD2 HMT inh = NSD2 histone methyltransferase inhibitors, primary screen, biochemical, AlphaScreen, single concentration, set 2; NSD2 peptide methylation, 120 min; inhibition, % at 12.5 µM; actives 0.54% (n = 310,000); in the data active means inhibition above about 50%
Casp6 inh = human caspase-6 inhibitors, primary screen, biochemical, VEID-R110 fluorescence, single point, set 2; P55212; purified caspase-6, Z-VEID-R110 cleavage fluorescence; inhibition, % at 12.5 µM; actives 0.53% (n = 350,000);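 active means mean inhibition across replicates at least about 35%, with every replicate also reaching that limit, limit read from the data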;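 further: 0% = median of neutral control wells and 100% = no fluorescence left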
Target sequence (P55212 24-179 limits assumed): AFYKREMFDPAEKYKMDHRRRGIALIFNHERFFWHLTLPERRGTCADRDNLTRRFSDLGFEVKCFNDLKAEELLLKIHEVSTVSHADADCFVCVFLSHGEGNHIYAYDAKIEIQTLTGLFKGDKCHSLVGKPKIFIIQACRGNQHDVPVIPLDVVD
Target sequence (P55212 194-293 limits assumed): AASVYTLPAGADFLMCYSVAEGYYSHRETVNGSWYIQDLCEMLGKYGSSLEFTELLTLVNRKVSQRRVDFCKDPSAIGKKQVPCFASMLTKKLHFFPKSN
SIRT5 inh = SIRT5 desuccinylase inhibitors, primary screen, biochemical, fluorescence imaging, single point, set 5 | NAD-dependent protein deacylase sirtuin-5, mitochondrial (Homo sapiens), Q9NXA8 | Purified SirT5, succinyl-peptide AMC, trypsin-coupled fluorescence | inhibition, % at 15 µM | actives 1.1% (n = 330,000); in the data active means inhibition above about 15%
Target sequence (Q9NXA8 whole entry, looked up): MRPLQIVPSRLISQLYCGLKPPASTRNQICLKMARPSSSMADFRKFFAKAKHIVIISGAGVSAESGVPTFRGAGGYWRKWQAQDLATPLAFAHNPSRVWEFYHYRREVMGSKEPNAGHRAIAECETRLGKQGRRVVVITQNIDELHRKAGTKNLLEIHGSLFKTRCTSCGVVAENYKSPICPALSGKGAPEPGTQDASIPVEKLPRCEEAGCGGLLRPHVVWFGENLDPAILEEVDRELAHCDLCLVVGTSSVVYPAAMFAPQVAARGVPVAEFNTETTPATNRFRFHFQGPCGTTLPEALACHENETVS
ARNT-TACC3 inh = disruptors of ARNT/TACC3 protein interaction, primary screen, biochemical, AlphaScreen, single concentration | AlphaScreen His-ARNT PAS-B/GST-TACC3 binding, luminescence; TACC3 fragment carries E629A point mutation | inhibition, % at 9.99 µM | actives 0.66% (n = 390,000);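 active means mean inhibition of replicates at least 50% and at least half of replicates each reaching 50%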;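 further: 0% = complete ARNT plus TACC3 wells and 100% = ARNT alone without TACC3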
PfHsp90 yeast 2 = growth inhibition of PfHsp90-expressing yeast, primary screen, antimalarial PfHsp90 inhibitor project, S. cerevisiae, BacTiter-Glo luminescence, single point, set 2; BacTiter-Glo ATP, 48 h; yeast lacking PDR1 and PDR3 efflux regulators; inhibition, % at 9.4 µM; actives 0.32% (n = 310,000); AID 504621, 2011;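 active means every replicate shows inhibition above about 80%, whatever the replicate mean, limit read from the data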;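 further: 0% = DMSO neutral controls and 100% = 20 µM radicicol positive controls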
Active calls of the source: *; . = no result given; ! = not confirmed by another sample.

SMILES	NSD2 HMT inh	Casp6 inh	SIRT5 inh	ARNT-TACC3 inh	PfHsp90 yeast 2
Cc1ccc(CNC(=O)C2CCCN(S(=O)(=O)N3CC(C)CC(C)C3)C2)cc1 (centres undefined)	-6	-2	20*	1	-26
C[C@@H]1CN([C@H](C)CO)C(=O)Cc2cc(NS(=O)(=O)c3ccc(Cl)cc3)ccc2O[C@H]1CN(C)Cc1ccc(Oc2ccccc2)cc1	.	1	20*	12	.
O=C(Cc1ccccn1)N[C@H]1CC[C@H](CCNS(=O)(=O)c2cccc(F)c2)O[C@H]1CO	.	-1	3	-10	.
CNC[C@@H]1Oc2ccc(NS(=O)(=O)c3cn(C)cn3)cc2C(=O)N([C@@H](C)CO)C[C@@H]1C	.	-3	0	-5	.
O=C(C[C@@H]1CC[C@H]2[C@@H](COC[C@H](O)CN2Cc2nccs2)O1)NCc1ccccc1	.	0	-4	0	.
CCc1ccc(S(=O)(=O)/N=C2\C=C(Nc3ccc(C(=O)O)cc3)C(=O)c3ccccc32)cc1	.	97*	2	74*	-21
C#Cc1ccc([C@H]2C=C(C(=O)NCc3ccccc3)O[C@@H](OCC)[C@@H]2CCCO)cc1	.	-3	21*!	0	16
CC(c1ccon1)N(C)C(=O)c1cccc(OC2CCN(S(C)(=O)=O)CC2)c1 (centres undefined)	-2	0	15*	.	.
COc1ccccc1S(=O)(=O)N[C@H]1CC[C@H](CCNC(=O)C2CCCC2)O[C@@H]1CO	.	0	2	-8	.
O=S(=O)(N[C@@H]1CC[C@H](CCn2cc(-c3ccccn3)nn2)O[C@@H]1CO)c1cccc(F)c1	.	1	-6	92*	.
COC(=O)[C@]1(Cc2ccccc2)N=C(c2ccc(OCCCO)cc2)O[C@@H]1c1ccccc1	.	-2	1	.	.
N#C[C@H]1[C@H](c2ccc(C3=CCCCC3)cc2)[C@@H](CO)N1C(=O)NC1CCCCC1	.	1	5	21	.
CC(C)c1nnc(N2C(=O)c3oc4ccccc4c(=O)c3C2c2ccco2)s1 (centres undefined)	6	.	.	-1	-8
CCCC#Cc1ccc2c(c1)O[C@H](CN(C)CC1CCOCC1)[C@H](C)CN([C@H](C)CO)S2(=O)=O	.	-1	8	3	.
COc1ccc(/C=N/NC(=O)c2ccco2)cc1Cn1nc(C)cc1C	-2	2	34*	.	1
C[C@@H]1CN([C@H](C)CO)C(=O)c2cccc(NC(=O)C3CCOCC3)c2O[C@@H]1CN(C)CC1CCCCC1	.	2	.	.	.
CN(C)CCCCCCNC(=O)[C@@H]1C[C@@H]2C(=O)NCC(=O)N2[C@@H]1c1cccc(OCCO)c1	.	1	18*	-14	.
C[C@H]1CN([C@@H](C)CO)C(=O)c2cc(NC(=O)Cc3cn(C)c4ccccc34)ccc2O[C@H]1CN(C)Cc1ccc(C(=O)Nc2ccccc2N)cc1	.	-1	20*	-1	.
COc1ccc(-c2cnc3c(c2)C(=O)N([C@@H](C)CO)C[C@@H](C)[C@@H](CN(C)C(=O)NC2CCCC2)O3)cc1	.	-2	-4	-3	.
CCC(=O)N1C[C@H](C)[C@H](OC)CN(C)C(=O)c2cc(NC(=O)COC)ccc2OC[C@H]1C	.	0	.	7	.
CN(CC(=O)N1CCN(C2CCCCC2)CC1)S(=O)(=O)c1cccc2nsnc12	-3	-1	22*	-1	-9
CCCc1sc(N/N=C/c2ccccn2)nc1-c1ccc(F)cc1	.	.	.	67*	124*
COCC#Cc1cnc2c(c1)C(=O)N([C@H](C)CO)C[C@@H](C)[C@H](CN(C)C(=O)CN1CCOCC1)O2	.	0	-1	0	.
COc1ccc(CC(=O)NCC2CCCN(Cc3ccc(OC(F)(F)F)cc3)C2)cc1 (centres undefined)	-1	0	21*	-4	6
Oc1cc(Nc2ccccc2)cc2cccnc12	.	16	.	66*	7
SMILES	NSD2 HMT inh	Casp6 inh	SIRT5 inh	ARNT-TACC3 inh	PfHsp90 yeast 2
C[C@@H]1CN([C@H](C)CO)C(=O)c2c(c3ccccc3n2C)-c2ccccc2CO[C@@H]1CN(C)Cc1cccc2c1OCCCO2	.	2	20*	.	.
CCC1CCCCN1S(=O)(=O)c1ccc(C(=O)Nc2nnc(C3=COCCO3)o2)cc1 (centres undefined)	2	16	1	39	-6
O=C(Nc1ccc(F)cc1)N[C@H]1CC[C@H](CC(=O)N2CCOCC2)O[C@H]1CO	.	1	2	5	.
COC(=O)c1ccc(/C=N/Nc2nc(-c3ccccc3)cs2)cc1	-1	.	.	-2	-4
O=C(NC(=S)NNC(=O)c1cnccn1)c1ccc(F)cc1	6	3	0	68*	-65
Cc1n[nH]c(=O)nc1N/N=C/c1ccco1	-3	2	2	53*	-2
O=C(Nc1nccs1)c1cc2cc(Cl)ccc2oc1=O	-1	-1	21*	-3	4
CCOC(=O)n1c(=O)n(Cc2ccccc2)c2ccccc21	10	.	.	1	21
Cc1ccc2nc(N(CCCN(C)C)C(=O)c3ccco3)sc2c1	6	-8	-4	-3	-13
CCCCC(=O)NC(=S)NNC(=O)c1ccc(OC)cc1	-1	-11	3	54*	7
Cc1cc(N=Nc2ccccc2C(=O)O)c(C)c(C)c1O	24	4	5	8	100*
CCOC(=O)c1cc(-c2ccc(N3CCOCC3)cc2)nn1-c1ccccc1	2	1	1	-2	0
C[C@@H]1CCCCO[C@@H](CN(C)S(=O)(=O)c2ccc(Cl)cc2)[C@H](C)CN([C@@H](C)CO)C(=O)c2cc(NC(=O)c3ccncc3)ccc2O1	.	1	6	3	.
NC(=S)NN=C1CCC2(CCCCC2)CC1	2	0	25*	.	.
C[C@H](CO)N1C[C@H](C)[C@@H](CN(C)Cc2ccc(C(F)(F)F)cc2)Oc2ccc(NC(=O)CCN3CCOCC3)cc2CC1=O	.	2	7	12	.
C[C@@H]1CN([C@@H](C)CO)C(=O)c2cccc(NC(=O)c3ccc(-c4nccs4)cc3)c2O[C@H]1CN(C)S(C)(=O)=O	.	-5	-2	5	.
O=C(NC1CCS(=O)(=O)C1)c1cccc(Br)c1 (centres undefined)	0	-1	17*	-1	.
O=C(Nc1ccc(S(=O)(=O)NCc2ccccc2)cc1)c1ccc(Br)o1	1	.	.	22	.
COCC#Cc1ccc2c(c1)O[C@H](CN(C)S(C)(=O)=O)[C@H](C)CN([C@@H](C)CO)S2(=O)=O	.	2	3	-6	.
C[C@H](CO)N1C[C@H](C)[C@H](CN(C)C(=O)c2cc(-c3ccccc3)on2)OCc2cnnn2CCCC1=O	.	4	18*!	0	.
